This is an account of results in PubChem BioAssay (NCATS).

Test [1] concerns NIH3T3. The test can be described thus: qHTS assay to identify novel small-molecules to repurpose for Merkel cell carcinoma treatment (AID 1296009). Further: nearly all actives have a fitted effect of over 60% in size. As to conditions: MCC and control cell lines, CellTiter-Glo viability, 72 h; at 44.8 µM (top of the series) unless noted. The gist of the method:
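Cell viability, measured as CellTiter-Glo luminescence, was normalized between DMSO and no-cell wells. The cells had been exposed to 8- or 11-point compound dilutions for 72 hr at 37 degree celsius.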

The subject of test [2] is CAOV3. The test can be described thus: Primary qHTS to identify gynecologic anti-cancer compounds using libraries of approved drugs and bioactive compounds (AID 1345084). Further: nearly all actives have a fitted effect of over 55% in size. Further: potency means the concentration at half of the fitted maximal effect. On activity change, negative = cytotoxicity: on the % scale 0 is the no-effect control and ±100 the full control effect. The following applies: Gynecologic cancer cell panel viability, ATPlite luminescence, 48 h; series mostly up to 57.5 µM. The gist of the method:
(§1)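 Cytotoxicity screen measuring ATP content by luciferase luminescence. Each compound is applied at five concentrations for 48 h at 37 C with 5% CO2.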
In general terms: qHTS replaces the single test concentration by a dilution series.

Test [3] relates to CASKI. The test is described as above. The following applies: Gynecologic cancer cell panel viability, ATPlite luminescence, 48 h; series mostly up to 57.5 µM. In a few lines: as §1
A general note: Cellular ATP, detected with luciferase, serves as a proxy for viable cell number.

Test [4] deals with Es-2. The description is as above. The following applies: Gynecologic cancer cell panel viability, ATPlite luminescence, 48 h; series mostly up to 57.5 µM. The gist of the method: as §1
For test [5], the system named is HeLa. The test is described as above. The following applies: Gynecologic cancer cell panel viability, ATPlite luminescence, 48 h; series mostly up to 57.5 µM. The gist of the method:
as §1

Test [6] relates to Hek293T. The description is as above. The following applies: Gynecologic cancer cell panel viability, ATPlite luminescence, 48 h, control line for the selectivity index; series mostly up to 57.5 µM. The gist of the method: as §1
In test [7] the test system is JEG-3. The description is as above. As to conditions: Gynecologic cancer cell panel viability, ATPlite luminescence, 48 h; series mostly up to 57.5 µM. In a few lines: as §1
Test [8] relates to OV90. Described as above. The following applies: Gynecologic cancer cell panel viability, ATPlite luminescence, 48 h; series mostly up to 57.5 µM. In a few lines: as §1
For test [9], the system named is PA-1. The test is described as above. As to conditions: Gynecologic cancer cell panel viability, ATPlite luminescence, 48 h; series mostly up to 57.5 µM. In a few lines: as §1
Test [10] concerns SKOV3. The test is described as above. As to conditions: Gynecologic cancer cell panel viability, ATPlite luminescence, 48 h; series mostly up to 57.5 µM. The gist of the method: as §1
Test [11] concerns Tov-21-G. The description is as above. As to conditions: Gynecologic cancer cell panel viability, ATPlite luminescence, 48 h; series mostly up to 57.5 µM. In a few lines: as §1
In test [12] the test system is Tov112D. Described as above. The following applies: Gynecologic cancer cell panel viability, ATPlite luminescence, 48 h; series mostly up to 57.5 µM. In a few lines: as §1
Test [13] relates to C33A. The description is as above. The following applies: Gynecologic cancer cell panel viability, ATPlite luminescence, 48 h; series mostly up to 57.5 µM. The gist of the method: as §1

Inconclusive results are not listed. Values without a mark were called inactive. The source made the active and inactive calls. The call rests on the fitted dose curve; in most records, active means well fitted curve in the direction sought with a large enough effect; inconclusive means small, poorly fitted or top-dose-only effect, or another doubt; inactive means no such curve, though single readings can be large; an effect the other way counts as inactive or inconclusive.

Regarding `O=C(Cc1ccc(Cl)cc1)Nc1cnccc1C(=O)O`, the call in [1] and in test [3] was inactive. In addition, the Potency entry in test [2], in [4], in test [5], in test [6], in test [7] and in test [8] was “inactive” throughout. In addition, the Potency result in test [9], in [10], in test [11] and in [12] was “inactive” in each case.

With `C/C=C/C1OC2=C(C(=O)OC2(C)O)C(O)C1O` (centres undefined), the compound was classed as inactive in [1] and in [3]. For the same compound, the Potency entry in test [13], in [4], in [5], in test [6], in test [7] and in test [8] was “inactive” in each case. The Potency entry in test [9], in [10], in test [11] and in test [12] was “inactive” throughout.

Regarding `C/C(=C\C(=O)C(C)C1CCC2C3=C(CCC21C)C1(C)CCC(=O)C(C)(C)C1(O)CC3)C(C)(C)O` (centres undefined), in [1], the outcome was “inactive [at 17.4 µM]”. In addition, the Potency result in test [13], in test [4], in test [5], in [6], in test [7] and in test [8] was “inactive” each time. Besides, the Potency result in [9], in test [11] and in test [12] was “inactive” in each case. Further, in test [3], the outcome was inactive.

In the case of `CC1=C2C(=O)C=C(CO[C@@H]3O[C@H](CO)[C@@H](O)[C@H](O)[C@H]3O)[C@@H]2[C@H]2OC(=O)[C@H](C)[C@@H]2CC1`, in test [1], the outcome was “inactive [at 17.4 µM]”. Moreover, the Potency result in test [13], in [4], in test [5], in test [6], in [7] and in test [8] was “inactive” each time. Besides, the Potency result in test [9], in [10], in [11] and in test [12] was “inactive” throughout. Moreover, in [3], the outcome was inactive.

Take `CC1(C)CC[C@]2(C(=O)O[C@@H]3O[C@H](CO[C@@H]4O[C@H](CO)[C@@H](O)[C@H](O)[C@H]4O)[C@@H](O)[C@H](O[C@@H]4O[C@H](CO)[C@@H](O)[C@H](O)[C@H]4O)[C@H]3O)CC[C@]3(C)C(=CCC4[C@@]5(C)CC[C@H](O[C@@H]6OC[C@@H](O)[C@H](O)[C@H]6O)[C@@](C)(C(=O)O)C5CC[C@]43C)[C@@H]2C1` (some centres undefined): the activity change, negative = cytotoxicity in [13] was 0.217% [at 11.6 µM]; in test [2] it was 15.5% [at 11.6 µM]; in test [3], 9.7% [at 11.6 µM]; in [4] it was -1.43% [at 11.6 µM]; in [5], 13.2% [at 11.6 µM]; in test [6], 2.76% [at 11.6 µM]. The activity change, negative = cytotoxicity in [7] was 2.05% [at 11.6 µM]; in [8], 1.75% [at 11.6 µM]; in test [9], 0.621% [at 11.6 µM]; in test [10], 10.7% [at 11.6 µM]; in test [11], 10.6% [at 11.6 µM]; in test [12], 3.57% [at 11.6 µM].

`COc1cc(C(C)=O)ccc1O[C@@H]1O[C@H](CO[C@@H]2OC[C@@H](O)[C@H](O)[C@H]2O)[C@@H](O)[C@H](O)[C@H]1O`: the outcome in [1] is “inactive [at 17.4 µM]”. The Potency result in [13], in test [2], in [5], in [6], in [7] and in test [8] was “inactive” each time. Also, the Potency entry in [9], in test [10], in test [11] and in [12] was “inactive” throughout. Moreover, in test [3], the compound was classed as inactive.

In the case of `O=C(OCc1ccccc1O[C@@H]1O[C@H](CO)[C@@H](O)[C@H](O)[C@H]1O)C1(O)C=CCCC1O` (some centres undefined), the Potency entry in test [13], in [2], in test [4], in test [5], in test [6] and in [7] was “inactive” each time. Moreover, the Potency result in [8], in test [9], in test [10], in test [11] and in test [12] was “inactive” throughout. Besides, the outcome in [3] was inactive.

Regarding `CCCNCCOc1ccc(NC(=O)c2c[nH]c3c2C(=O)CCC3)cc1F`, the Potency entry in test [13], in test [2], in [4], in test [5], in test [6] and in test [7] was “inactive” each time. For the same compound, the Potency entry in test [8], in [9], in [10], in test [11] and in test [12] was “inactive” in each case. Also, in test [3], the compound was called inactive.

`CC(C)C(O)(CO)CCO[C@@H]1O[C@H](CO[C@H]2OC[C@](O)(CO)[C@H]2O)[C@@H](O)[C@H](O)[C@H]1O` (some centres undefined): in test [1], the outcome was “inactive [at 17.4 µM]”. For the same compound, the Potency result in test [13], in test [4], in test [5], in [6], in [7] and in [8] was “inactive” each time. Also, the Potency entry in [9], in test [10], in test [11] and in test [12] was “inactive” in each case. The result in test [3] was inactive.

In the case of `CC(=O)Nc1cccc2c1c(Sc1ccc(Cl)cc1)c(C)n2CC(=O)O`, the compound was classed as inactive in test [1]. Moreover, the Potency result in test [4], in test [7] and in test [10] was “inactive” throughout.

With `C/C=C(\C)C(=O)OC1C(C)C2(O)C3C=C(C)C(=O)C3CC(CO)=CC2C2C(C)(C)C12OC(C)=O` (centres undefined), the outcome in test [1] was “inactive [at 17.4 µM]”. In addition, the Potency entry in test [2], in [5], in test [6], in test [7], in [8] and in [10] was “inactive” each time. The Potency entry in test [11] and in test [12] was “inactive” in each case. The compound was classed as inactive in test [3]. Also, the Potency in test [4] is 112 nM (active).

Consider `CC1(C)CC[C@]2(C(=O)O)CC[C@]3(C)C(=CCC4[C@@]5(C)C[C@@H](O)[C@H](O)[C@](C)(CO)C5CC[C@]43C)[C@@H]2[C@@H]1O` (some centres undefined), for which the outcome in test [1] is “inactive [at 17.4 µM]”. Also, the outcome in test [3] was inactive. The Potency entry in [6] and in [8] was “inactive” in each case.

As for `COc1cc2c(cc1OC)N1C(=O)C[C@@]34C=CC[N@+]5([O-])CC[C@H]2[C@H](CC3)[C@@]145`, the result in test [1] and in [3] was inactive. Besides, the Potency entry in test [13], in test [4], in [5], in [6], in [7] and in test [8] was “inactive” each time. For the same compound, the Potency result in test [9], in test [10], in [11] and in test [12] was “inactive” in each case.

On to `Nc1nc(COC(=O)c2ccc([N+](=O)[O-])cc2)nc(Nc2ccccc2)n1`, for which the Potency entry in [13], in test [4], in [5], in test [6], in [7] and in [8] was “inactive” in each case. The Potency result in test [9], in test [10], in test [11] and in [12] was “inactive” each time. In addition, in test [3], the result was inactive.
